From PubChem BioAssay (NCI)
The panel holds about 83,000 compounds, 20% with a hit somewhere; the sample as a whole holds those more often.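 Negative percent growth values reflect cell death: -40 means 40% of the cells present at the start died, and -100 means all died.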 The source made the active and inactive calls. Rule for the calls: active = growth percent below 10; inactive = the rest.

What follows are compounds tested on NCI-H23 lung (assay: NCI-60 one-dose screen, 48 h (100 = growth as untreated, 0 = no growth, -100 = all killed)). Conditions: 10 µM unless noted.

Structure (SMILES) | growth
CC(C)Cc1ccc(C(C)C(=O)NCc2ccc(Cn3c(=O)sn(-c4ccc(Cl)cc4)c3=O)cc2)cc1 (stereo unspecified) | 85.6% (inactive)
COc1ccc(Cn2nc3c(c2-c2cc(OC)c(OC)c(OC)c2)-c2oncc2CC3)cc1 | 79.8% (inactive)
Cc1ccc(C(c2c(O)c3cc(Br)ccc3[nH]c2=O)c2c(O)c3cc(Br)ccc3[nH]c2=O)cc1 | 86.7% (inactive)
CN1CCN(Cc2ccc(NC(=O)c3cncc(C#Cc4cnccc4C(F)(F)F)c3)cc2C(F)(F)F)CC1 | 67.9% (inactive)
COc1ccc(/C=C/c2n[nH]c3ccc(N4CCOC4=O)cc23)cc1 | 12.4% (inactive)
COc1cc2nnn3c4ncccc4c(N=O)c3c2cc1OC | 112% (inactive)
Cc1cc2nc(-c3ccccc3)c(-c3ccccc3)nc2cc1C | 98.2% (inactive)
Cc1ccc2[nH]c(=O)cc(-n3nncc3COc3ccc(C=O)cc3)c2c1 | 103% (inactive)
CCCOc1nc(SCCC)nc2c1cnn2-c1ccccc1 | 93.8% (inactive)
NC(=O)c1cccc(-c2ccccc2N2CCCCC2)c1 | 103% (inactive)
COc1cc2ncnc(Nc3ccc(C(=O)/C=C/c4ccc(C(F)(F)F)cc4F)cc3)c2cc1OC | 99.5% (inactive)
CC(=O)OCCCCCNc1ccccc1 | 101% (inactive)
O=C(Nc1sc2c(c1C(=O)O)CCCC2)c1cccc(C(F)(F)F)c1 | 90.1% (inactive)
CCN1C(=O)N(CC)C2NC(SC)=NC21 (stereo unspecified) | 98% (inactive)
C/C(=C(/c1ccccc1)c1ccc(OCC(O)CN2CCOCC2)cc1)c1ccccc1 (stereo unspecified) | 101% (inactive)
COc1ccc(C(=O)c2cc3c(N)c(C(=O)Nc4ccc(Br)cc4)sc3nc2C)cc1 | 82.7% (inactive)
CCOC(=O)Oc1c(OC)cc(C(=O)O[C@@H]2C[C@@H]3CN4CCc5c([nH]c6cc(OC)ccc56)[C@H]4C[C@@H]3[C@H](C(=O)OC)[C@H]2OC)cc1OC | 74.9% (inactive)
COc1ccc(-c2nc(N/N=C/c3ccco3)nc(N3CCOCC3)c2C#N)cc1 | 81% (inactive)
CCC(=O)c1ccc(O)c(OC)c1 | 96.1% (inactive)

Structure (SMILES) | growth
COc1ccc(-c2nc(N=Nc3c(O)[nH]c4ccccc34)nc(N3CCOCC3)c2C#N)cc1 | 81.9% (inactive)
CCCCCCCCCCCCCCCC(=O)OC[C@@]1(O)C[C@@]23CC[C@@H]4C(C)(C)[C@H](O)CC[C@@]4(C)[C@@H]2CC[C@H]1C3 | 98% (inactive)
FC(F)(F)Oc1cccc(-c2cc(NCCCCCCNc3cc(-c4cccc(OC(F)(F)F)c4)nc4ccc(N5CCCC5)cc34)c3cc(N4CCCC4)ccc3n2)c1 | -19.9% (active)
COc1ccc(C2=C(c3ccccc3)c3ccc(OC(C)=O)cc3OC2(C)C)cc1 | 79.8% (inactive)
Cc1c2c(cc[n+]1Cc1ccc(F)cc1)c1ccc(OCc3cccc(F)c3)cc1n2Cc1cccc(F)c1 | -58.1% (active)
CC1=CC2(C)/C=C(C)/C=C\CC(O)/C=C3/C=CC(=C4C(=O)OC2(CC1C)C4=O)OC3 (stereo unspecified) | -97.5% (active)
O=C1OC(=O)C2C1CC=CC2c1ccccc1 (stereo unspecified) | 84.7% (inactive)
C=C(C)[C@H]1CC/C(C)=C/CC[C@]2(C)O[C@H]2CC/C(COC(=O)[C@@H](OC(C)=O)[C@H](NC(=O)c2ccccc2)c2ccccc2)=C\[C@@H]1O | 98.5% (inactive)
O=C(O)c1cn(C2CC2)c2cc(N3CCN(C(=O)C[n+]4cccc5ccccc54)CC3)c(F)cc2c1=O | 84.4% (inactive)
COc1ccc(Nn2c(SCC(=O)Nc3nc(-c4ccc(Cl)cc4)cs3)nc(C)c2C)cc1 | 31.9% (inactive)
Cn1c2c(Cl)c(Cl)ccc2c2cc(N)[nH]c(=O)c21 | 76.2% (inactive)
CC(=O)c1c[nH]c2ccc(-c3ccnc(Nc4ccc(NC(=O)c5cccc(F)c5)c(CN5CCOCC5)c4)n3)cc12 | -13.2% (active)
Clc1nc(Nc2ccccc2)nc(Nc2ccccc2)n1 | 103% (inactive)
O=C1Nc2c(ccc(Cl)c2Cl)/C1=C/c1ccccn1 | 81.5% (inactive)
Cc1ccc2nc3c(cc2c1)CSc1nnc(-c2ccc[nH]c2=S)n1N3 | 98.6% (inactive)
CN1CCN(C(=O)[C@]2(C)CC[C@]3(C)CC[C@]4(C)C(=CC(=O)[C@@H]5[C@@]6(C)CCC(=O)NC(C)(C)[C@@H]6CC[C@]54C)[C@@H]3C2)CC1 | 100% (inactive)
COc1ccc(-c2nn(Cc3ccccc3)c3c2-c2oncc2CC3)cc1OC | 105% (inactive)
O=c1[nH]c2c(s1)CCCC2CN1CCCCC1 (stereo unspecified) | 96.5% (inactive)
CC(C)(C)CC(C)(C)Nc1c(-c2ccc3c(c2)OCO3)nc2cnccn12 | 97.7% (inactive)

The compounds below were run on NCI-H226 lung in the same assay as above. Conditions: 10 µM unless noted.

Structure (SMILES) | growth
CC(C)Cc1ccc(C(C)C(=O)NCc2ccc(Cn3c(=O)sn(-c4ccc(Cl)cc4)c3=O)cc2)cc1 (stereo unspecified) | 82.6% (inactive)
COc1ccc(Cn2nc3c(c2-c2cc(OC)c(OC)c(OC)c2)-c2oncc2CC3)cc1 | 106% (inactive)
Cc1ccc(C(c2c(O)c3cc(Br)ccc3[nH]c2=O)c2c(O)c3cc(Br)ccc3[nH]c2=O)cc1 | 74% (inactive)
CN1CCN(Cc2ccc(NC(=O)c3cncc(C#Cc4cnccc4C(F)(F)F)c3)cc2C(F)(F)F)CC1 | 47.8% (inactive)
COc1ccc(/C=C/c2n[nH]c3ccc(N4CCOC4=O)cc23)cc1 | 6.06% (active)
COc1cc2nnn3c4ncccc4c(N=O)c3c2cc1OC | 97% (inactive)
Cc1cc2nc(-c3ccccc3)c(-c3ccccc3)nc2cc1C | 94.9% (inactive)
Cc1ccc2[nH]c(=O)cc(-n3nncc3COc3ccc(C=O)cc3)c2c1 | 90.3% (inactive)
CCCOc1nc(SCCC)nc2c1cnn2-c1ccccc1 | 96.6% (inactive)
NC(=O)c1cccc(-c2ccccc2N2CCCCC2)c1 | 98.9% (inactive)
COc1cc2ncnc(Nc3ccc(C(=O)/C=C/c4ccc(C(F)(F)F)cc4F)cc3)c2cc1OC | 92.7% (inactive)
CC(=O)OCCCCCNc1ccccc1 | 104% (inactive)
O=C(Nc1sc2c(c1C(=O)O)CCCC2)c1cccc(C(F)(F)F)c1 | 103% (inactive)
CCN1C(=O)N(CC)C2NC(SC)=NC21 (stereo unspecified) | 94.3% (inactive)
C/C(=C(/c1ccccc1)c1ccc(OCC(O)CN2CCOCC2)cc1)c1ccccc1 (stereo unspecified) | 96.6% (inactive)
COc1ccc(C(=O)c2cc3c(N)c(C(=O)Nc4ccc(Br)cc4)sc3nc2C)cc1 | 38.5% (inactive)
CCOC(=O)Oc1c(OC)cc(C(=O)O[C@@H]2C[C@@H]3CN4CCc5c([nH]c6cc(OC)ccc56)[C@H]4C[C@@H]3[C@H](C(=O)OC)[C@H]2OC)cc1OC | 102% (inactive)
COc1ccc(-c2nc(N/N=C/c3ccco3)nc(N3CCOCC3)c2C#N)cc1 | 84.8% (inactive)
CCC(=O)c1ccc(O)c(OC)c1 | 72.4% (inactive)

Structure (SMILES) | growth
COc1ccc(-c2nc(N=Nc3c(O)[nH]c4ccccc34)nc(N3CCOCC3)c2C#N)cc1 | 38.4% (inactive)
CCCCCCCCCCCCCCCC(=O)OC[C@@]1(O)C[C@@]23CC[C@@H]4C(C)(C)[C@H](O)CC[C@@]4(C)[C@@H]2CC[C@H]1C3 | 99.2% (inactive)
FC(F)(F)Oc1cccc(-c2cc(NCCCCCCNc3cc(-c4cccc(OC(F)(F)F)c4)nc4ccc(N5CCCC5)cc34)c3cc(N4CCCC4)ccc3n2)c1 | 68.5% (inactive)
COc1ccc(C2=C(c3ccccc3)c3ccc(OC(C)=O)cc3OC2(C)C)cc1 | 86.3% (inactive)
Cc1c2c(cc[n+]1Cc1ccc(F)cc1)c1ccc(OCc3cccc(F)c3)cc1n2Cc1cccc(F)c1 | -66.9% (active)
CC1=CC2(C)/C=C(C)/C=C\CC(O)/C=C3/C=CC(=C4C(=O)OC2(CC1C)C4=O)OC3 (stereo unspecified) | 59.4% (inactive)
O=C1OC(=O)C2C1CC=CC2c1ccccc1 (stereo unspecified) | 90.6% (inactive)
C=C(C)[C@H]1CC/C(C)=C/CC[C@]2(C)O[C@H]2CC/C(COC(=O)[C@@H](OC(C)=O)[C@H](NC(=O)c2ccccc2)c2ccccc2)=C\[C@@H]1O | 95% (inactive)
O=C(O)c1cn(C2CC2)c2cc(N3CCN(C(=O)C[n+]4cccc5ccccc54)CC3)c(F)cc2c1=O | 101% (inactive)
COc1ccc(Nn2c(SCC(=O)Nc3nc(-c4ccc(Cl)cc4)cs3)nc(C)c2C)cc1 | 60.5% (inactive)
Cn1c2c(Cl)c(Cl)ccc2c2cc(N)[nH]c(=O)c21 | 59.2% (inactive)
CC(=O)c1c[nH]c2ccc(-c3ccnc(Nc4ccc(NC(=O)c5cccc(F)c5)c(CN5CCOCC5)c4)n3)cc12 | -0.697% (active)
Clc1nc(Nc2ccccc2)nc(Nc2ccccc2)n1 | 91.2% (inactive)
O=C1Nc2c(ccc(Cl)c2Cl)/C1=C/c1ccccn1 | 93.5% (inactive)
Cc1ccc2nc3c(cc2c1)CSc1nnc(-c2ccc[nH]c2=S)n1N3 | 91.5% (inactive)
CN1CCN(C(=O)[C@]2(C)CC[C@]3(C)CC[C@]4(C)C(=CC(=O)[C@@H]5[C@@]6(C)CCC(=O)NC(C)(C)[C@@H]6CC[C@]54C)[C@@H]3C2)CC1 | 91.8% (inactive)
COc1ccc(-c2nn(Cc3ccccc3)c3c2-c2oncc2CC3)cc1OC | 131% (inactive)
O=c1[nH]c2c(s1)CCCC2CN1CCCCC1 (stereo unspecified) | 95.1% (inactive)
CC(C)(C)CC(C)(C)Nc1c(-c2ccc3c(c2)OCO3)nc2cnccn12 | 90.1% (inactive)
